Screening results from PubChem.
JMJD2A Tudor = inhibitors of human JMJD2A Tudor domain. AlphaScreen JMJD2A-Tudor / H3K4me3 peptide binding. 390,000 tested, 4.4% active. Potency, µM (series often up to 114 µM), without a hit: at the highest dose activity change, negative = inhibition, most hits filed as inhibitors; note: potency is the fitted concentration of half-maximal effect; % is set by controls: 0 for no effect and ±100 for the full control effect; nearly all actives have a fitted effect of over 50% in size
PI5P4K alpha inh = inhibitors of human PI5P4K alpha; P48426; PI5P4Kalpha enzyme, ADP-Glo luminescence, 60 min; hits give low values; max response, %; 330,000 tested, 1.2% active; active = max response of -50% or lower; inconclusive = between -30% and -50%; inactive = -30% or higher; note: value at the top dose of about 77 µM; % is set by controls: 0 for no effect and ±100 for the full control effect
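Quantitative HTS of the MLSMR library against PI5P4Kalpha with substrate. ATP added last at 5 microM final; room temperature, 60 minutes. Remaining ATP depleted, ADP converted and read as luminescence.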
G9a inh = blocks human histone lysine methyltransferase G9a; G9a H3K9 monomethylation, AlphaScreen, 2 h; Potency, µM (titrated, usually from 102 µM), inactives show top-dose activity, negative = inhibition, hits mostly inhibitors; 350,000 tested, 8.8% active; AID 504332; note: potency is the fitted concentration of half-maximal effect; % is set by controls: 0 for no effect and ±100 for the full control effect; nearly all actives have a fitted effect of over 75% in size
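Signal arises when biotinylated H3K9 peptide, once monomethylated, bridges streptavidin donor and antibody-captured acceptor beads. Enzyme at 20 nM was preincubated 15 min with test compounds; peptide 500 nM and SAM 20 uM then reacted for 2 h.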
HP1b binding inh = blocks HP1-beta chromodomain binding to methylated histone tails | P83916 | AlphaScreen HP1-beta / biotin-H3K9me3 peptide binding | Potency, µM (titrated, usually from 114 µM), for the others: top-dose activity change, negative = inhibition, hits mostly inhibitors | 390,000 tested, 0.56% active; note: potency is the fitted concentration of half-maximal effect; nearly all actives have a fitted effect of over 70% in size
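AlphaScreen: HP1-beta (50 nM) preformed 30 min with biotin-H3(1-18)K9me3 peptide (50 nM) in PBS pH 7.4, 0.01% Tween-20. Compound added for 30 min at RT, then streptavidin donor/nickel chelate acceptor beads (10 ug/mL) for 30 min.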
L3MBTL1 block = L3MBTL1 (human) inhibition | Potency, µM (series often up to 57.1 µM), for the others: top-dose activity, negative = inhibition, hits mostly inhibitors | Q9Y468 | AlphaScreen L3MBTL1–H3K9me1 peptide binding | 230,000 tested, 0.66% active; note: potency is the fitted concentration of half-maximal effect; % is set by controls: 0 for no effect and ±100 for the full control effect; nearly all actives have a fitted effect of over 60% in size
Target sequence (Q9Y468 whole entry, looked up): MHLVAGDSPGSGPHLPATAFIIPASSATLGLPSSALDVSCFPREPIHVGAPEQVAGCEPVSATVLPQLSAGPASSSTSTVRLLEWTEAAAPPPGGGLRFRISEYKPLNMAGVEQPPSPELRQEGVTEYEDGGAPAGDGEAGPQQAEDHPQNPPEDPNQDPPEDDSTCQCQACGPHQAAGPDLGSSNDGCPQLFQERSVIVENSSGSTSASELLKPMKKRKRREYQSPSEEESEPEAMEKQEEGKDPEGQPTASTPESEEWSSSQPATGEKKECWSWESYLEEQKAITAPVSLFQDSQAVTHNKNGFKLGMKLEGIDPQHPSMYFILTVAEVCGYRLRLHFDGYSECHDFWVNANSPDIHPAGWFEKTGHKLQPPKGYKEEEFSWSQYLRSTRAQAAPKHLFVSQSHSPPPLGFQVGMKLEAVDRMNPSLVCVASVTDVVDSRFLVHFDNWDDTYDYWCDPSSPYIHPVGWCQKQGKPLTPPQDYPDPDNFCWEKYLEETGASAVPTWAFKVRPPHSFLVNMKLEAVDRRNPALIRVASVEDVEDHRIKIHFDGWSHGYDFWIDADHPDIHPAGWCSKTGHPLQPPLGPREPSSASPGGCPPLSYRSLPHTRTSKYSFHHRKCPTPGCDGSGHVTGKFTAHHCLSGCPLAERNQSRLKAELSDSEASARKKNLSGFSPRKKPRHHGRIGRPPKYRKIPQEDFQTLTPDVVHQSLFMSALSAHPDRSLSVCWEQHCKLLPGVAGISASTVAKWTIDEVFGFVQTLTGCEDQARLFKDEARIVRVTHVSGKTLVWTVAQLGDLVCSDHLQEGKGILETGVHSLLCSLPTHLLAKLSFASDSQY
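First, the protein-peptide complex forms for 30 min at room temperature (L3MBTL1 50 nM, biotinylated H3K9me1 peptide 75 nM). Next, compounds are pin-transferred and incubated 30 min. Finally, AlphaScreen beads are added and read after 30 min.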
BAZ2B block = inhibitors of human BAZ2B bromodomain | AID 504333 | 360,000 tested, 4.4% active | AlphaScreen BAZ2B-H3K14Ac peptide displacement | Potency, µM (highest dose often 114 µM), for inactives: at the highest dose activity change, negative = inhibition, most hits filed as inhibitors | Q9UIF8; note: potency is the fitted concentration of half-maximal effect; % is set by controls: 0 for no effect and ±100 for the full control effect; nearly all actives have a fitted effect of over 60% in size
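Multi-concentration screen (max 110 uM) measuring displacement of acetylated histone H3 peptide from BAZ2B by AlphaScreen, using 50 nM protein, 50 nM peptide and 10 ug/mL streptavidin donor plus Ni-chelate acceptor beads.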
* hit, by the source's call; ? = inconclusive; · = not tested or not shown; ! = not confirmed by another sample; [ ] = another dose, or the depositor's remark. Most compounds without a hit are left out; they make up all but 11% or so of the library. Unless noted, calls come from the whole dose curve; as a rule, active = well fitted inhibition curve with a large enough effect; inconclusive = small, poorly fitted or top-dose-only effect; inactive = no such curve, though single readings can be large or run the other way.

SMILES | JMJD2A Tudor | PI5P4K alpha inh | G9a inh | HP1b binding inh | L3MBTL1 block | BAZ2B block
CC1CN(c2ccc([N+](=O)[O-])cc2C#N)CC(C)O1 (stereo not given) | -10% | 0 | 27% | 15% | · | -19%
COCCn1nnnc1C(c1cccs1)N1CCN(c2nc3ccccc3s2)CC1 (stereo not given) | -17% | · | -27%[12.7 µM] | 16% | · | -10%
CC1CCN(Cc2c(C#N)c3ccccc3n2C)CC1 | 13% | 3 | 25µM* | 93% | 6% | 18%
CCS(=O)(=O)c1cc([N+](=O)[O-])c(Sc2ccccc2NC(C)=O)s1 | 20µM* | ? | 1.1µM* | -26% | · | -18%
COc1ccc(-c2nc3cncnc3n(-c3ccccc3)c2=O)cc1 | · | · | 1%[0.501 µM] | · | · | ·
O=C(O)c1ccc(CNCc2ccc(Cl)cc2)s1 | -7% | · | 2%[59 µM] | 24% | · | 2%
CCCCC(=O)Nc1ccc2nc(SCC(=O)N3CCc4ccccc43)sc2c1 | -8% | · | 5%[59 µM] | 30% | · | -2%
Cc1c(/C=N/NC(=O)c2cc(Br)ccc2O)c(=O)n(C)c(=O)n1C | -1% | -8 | 5%[59 µM] | 25% | · | 4%
O=C1C2=C(C(=O)c3ccccc31)C1O[C@](CCCCN3C(=O)c4ccccc4C3=O)(Cc3ccccc31)O2 | · | · | -137%[2.33 µM] | · | · | ?
C[C@@H](C[N+](C)(C)C)OC(N)=O | · | · | 11%[21.5 µM] | · | · | ·
O=S1(=O)N=C(Oc2ccccc2-c2ccccc2)c2ccccc21 | -17% | · | · | · | · | ·
Cc1cccc(N2CCN(C(=O)Cn3cnc4sc(C)c(S(=O)(=O)N5CCN(c6ncccn6)CC5)c4c3=O)CC2C)c1 (stereo not given) | -27% | · | -8%[59 µM] | -3% | · | -3%
Nc1ccc2c(c1)C(=O)N(c1ccc3ccccc3c1)C2=O | 11% | · | · | 63% | · | ·
COc1ccc(Cl)cc1NC(=O)NC(C)c1ccncc1 (stereo not given) | -9% | · | 10%[59 µM] | 19% | · | 2%
O=C1CCCc2[nH]c(=O)c(-c3nc(-c4cccc([N+](=O)[O-])c4)cs3)cc21 | -5% | · | 1%[59 µM] | 23% | · | 3%
Cc1cc2ccccn2c1C(=O)c1ccc(NN)c([N+](=O)[O-])c1 | 40µM* | 1 | 10µM* | 32µM* | -29% | 18µM*
Oc1c(Br)cc(Br)cc1C=Nc1ccc2[nH]ncc2c1 | -19% | -51* | 19%[59 µM] | 34% | · | -22%
Cc1nn2c(=O)cc(COC(=O)c3cccc(NC(=O)c4cccs4)c3)nc2s1 | -10% | · | -10%[59 µM] | 59% | · | -7%
CCCCn1c(-c2ccco2)n[nH]c1=S | 3.2µM* | 2 | 5µM* | ? | -16% | -4%
CCN1CCN(C(=S)c2ccc(OCC(=O)NCc3ccccc3)cc2)CC1 | -27% | 2 | 10µM* | -15% | -4% | -17%
CN1CCc2cc(Cl)c(O)cc2C(c2ccccc2)C1 (stereo not given) | · | · | 29%[12.7 µM] | · | · | ·
O=C1C(=O)N(c2nccs2)C(c2ccccc2F)/C1=C(\O)c1ccc2c(c1)OCCO2 (stereo not given) | ? | -11 | -11%[0.0925 µM] | 0% | · | 50µM*
N#Cc1c(-c2ccccc2F)cc(C2CC2)nc1SCC(=O)c1cccs1 | -4% | -3 | 45µM* | 29% | 5% | -4%
COc1ccc(-c2cc3ncc(C)n3c(Nc3ncccc3C(N)=O)n2)cc1OC | · | · | 19µM* | · | · | ·
O=C(NCCC(=O)N1CCN(c2ccc(F)cc2)CC1)c1ccco1 | -28% | -5 | 50µM* | -4% | -1% | 10%
SMILES | JMJD2A Tudor | PI5P4K alpha inh | G9a inh | HP1b binding inh | L3MBTL1 block | BAZ2B block
CCN1CCN(Cc2ccc(NC(=O)c3cc(NC(=O)c4cncc(-c5cccs5)c4)cc(OC)c3)cc2C(F)(F)F)CC1 | 45µM* | -67*! | 50µM* | ? | ? | 35µM*
O=C(NC1CCCCC1)Oc1cc2oc(=O)sc2cc1Br | -27% | -22 | 40µM* | 1% | · | -19%
CN1CCN(C2Cc3ccccc3Sc3ccc(Cl)cc32)CC1 (stereo not given) | 79µM* | 18 | ? | -25% | -1% | -37%
O=S1(=O)c2ccccc2N=NN1Cc1ccc(Cl)c(Cl)c1 | · | · | 2.8µM* | · | · | 79µM*
CCn1c(-c2ccccn2)nc2cc(S(=O)(=O)N(C)C)ccc21 | -13% | 4 | 50µM* | 8% | · | 14%
CC(=O)c1sc2nc(C)cc(C)c2c1N | 2% | · | 0%[59 µM] | 79% | -6% | -4%
CC(=O)c1ccc(NC(=O)COc2ccccc2-c2nc(-c3ccc(C)cc3)no2)cc1 | -15% | · | ? | 27% | · | -12%
CC#C[C@]1(O)CC[C@H]2[C@@H]3CCC4=CC(=O)CCC4=C3[C@@H](c3ccc(N(C)C)cc3)C[C@@]21C | 16µM* | 3 | 9.5µM*! | ? | ? | 13µM*
O=C(CSc1n[nH]c(=O)[nH]c1=O)Nc1ccc2c(c1)C(=O)c1ccccc1C2=O | ? | -59* | · | 11µM* | 28µM* | 50µM*
CC1(CC(=O)Nc2ccccc2)NC(=S)N(c2ccccc2)N1 (stereo not given) | 5.6µM* | -11 | ? | -7% | -1% | ?
CC1=CC(C)(C)N2C(=O)C3(NCCc4c3[nH]c3ccccc43)c3cc(C)cc1c32 (stereo not given) | -16%[11.4 µM] | 3 | ? | -2% | · | 56µM*
COC(=O)CC1Oc2ccc(F)cc2-n2cc(-c3ccc(C)cc3)nc21 (stereo not given) | -18% | · | -2%[59 µM] | -1% | · | -16%
COc1ccc(NC(=O)Cn2c(=O)n(-c3ccc(C)cc3)c(=O)c3c2c2cc(C)ccc2n3C)cc1 | -13% | · | -12%[59 µM] | 29% | · | -31%
Cc1nc(NC(=S)NC(=O)c2cncc(Br)c2)ccc1Br | 18µM* | -20 | · | 6% | 17% | -28%
